Numbering of substitutions follows the chain as printed.
How the values were obtained:
Test in all cases: protein-binding microarray (PBM); PBM: ~300 nM protein, 6 mM HEPES pH 7.8, 80 mM KCl, 0.5 mM EDTA, 0.5 mM EGTA, 6% glycerol, 35 ng/ul poly-dIdC, 1% milk, 1 h, room temperature; Ap Aiptasia and Nv Nematostella (sea anemones) / Co Capsaspora / Aq Amphimedon (sponge) / Dm Drosophila / Hu human; RHD is the Rel homology domain; high values mean tight binding
Details in all cases: dsDNA, one strand shown
[1] = target: T1, GST-Ap-NF-kB RHD (Exaiptasia pallida (Aiptasia), UniProt A0A913YAJ5 2-422)
T1 sequence: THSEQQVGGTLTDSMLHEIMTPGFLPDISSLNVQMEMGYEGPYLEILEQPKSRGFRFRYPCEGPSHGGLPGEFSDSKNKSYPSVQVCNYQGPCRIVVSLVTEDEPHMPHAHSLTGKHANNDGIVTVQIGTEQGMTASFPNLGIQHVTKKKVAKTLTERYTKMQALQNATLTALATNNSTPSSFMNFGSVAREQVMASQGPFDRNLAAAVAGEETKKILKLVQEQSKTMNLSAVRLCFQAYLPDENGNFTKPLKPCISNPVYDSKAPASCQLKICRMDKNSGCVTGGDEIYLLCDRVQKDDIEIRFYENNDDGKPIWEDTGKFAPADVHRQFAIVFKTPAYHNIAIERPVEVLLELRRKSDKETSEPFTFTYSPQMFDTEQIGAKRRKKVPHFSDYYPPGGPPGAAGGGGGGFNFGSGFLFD

[2] = target: T2, GST-Nv-NF-kB (Cys allele) (Nematostella vectensis, UniProt E5G601 2-411)
T2 sequence: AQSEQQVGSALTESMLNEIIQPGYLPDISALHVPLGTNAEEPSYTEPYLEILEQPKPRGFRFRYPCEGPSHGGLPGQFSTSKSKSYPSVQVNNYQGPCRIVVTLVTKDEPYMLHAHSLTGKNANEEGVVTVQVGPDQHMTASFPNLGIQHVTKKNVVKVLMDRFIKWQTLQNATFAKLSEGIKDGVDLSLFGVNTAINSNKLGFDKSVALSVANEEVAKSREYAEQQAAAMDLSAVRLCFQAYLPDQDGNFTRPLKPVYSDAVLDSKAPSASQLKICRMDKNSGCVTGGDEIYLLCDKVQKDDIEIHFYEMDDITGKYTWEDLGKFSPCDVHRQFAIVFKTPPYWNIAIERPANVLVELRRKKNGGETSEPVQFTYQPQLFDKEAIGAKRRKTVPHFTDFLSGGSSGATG

[3] = target: T3, GST-Nv-NF-kB (Ser allele) (Nematostella vectensis, UniProt A7UNT2 2-411)
T3 sequence: T2 sequence with Q21R, C66S, S207N, E215Q, V217A, E225K, A268E, D399E

[4] = target: T4, GST-Co-NF-kB (Capsaspora owczarzaki, UniProt F1ARL5 200-546)
T4 sequence: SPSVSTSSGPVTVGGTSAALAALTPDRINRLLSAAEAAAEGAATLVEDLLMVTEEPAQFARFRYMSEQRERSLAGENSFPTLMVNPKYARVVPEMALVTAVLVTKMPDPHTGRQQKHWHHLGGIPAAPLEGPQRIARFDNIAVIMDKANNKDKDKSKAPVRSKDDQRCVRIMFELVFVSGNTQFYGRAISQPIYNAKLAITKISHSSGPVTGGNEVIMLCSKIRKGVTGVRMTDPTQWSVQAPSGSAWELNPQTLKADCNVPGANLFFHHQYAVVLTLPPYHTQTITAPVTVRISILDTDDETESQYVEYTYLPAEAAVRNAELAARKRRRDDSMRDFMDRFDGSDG

[5] = target: T5, GST-Dm-Relish (Drosophila melanogaster, UniProt Q94527 99-473)
T5 sequence: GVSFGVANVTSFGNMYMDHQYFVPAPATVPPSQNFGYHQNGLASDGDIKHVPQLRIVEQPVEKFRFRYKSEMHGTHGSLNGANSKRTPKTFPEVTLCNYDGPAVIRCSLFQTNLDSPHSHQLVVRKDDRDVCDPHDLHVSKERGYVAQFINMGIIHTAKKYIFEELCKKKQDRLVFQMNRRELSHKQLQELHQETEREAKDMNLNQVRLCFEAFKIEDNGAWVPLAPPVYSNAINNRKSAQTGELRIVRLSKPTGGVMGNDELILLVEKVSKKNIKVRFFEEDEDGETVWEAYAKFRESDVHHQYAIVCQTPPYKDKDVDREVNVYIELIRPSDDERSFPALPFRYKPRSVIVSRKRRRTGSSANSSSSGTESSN

[6] = target: T6, GST-Aq-NF-kB (Amphimedon queenslandica, UniProt A9Y5G7 2-389)
T6 sequence: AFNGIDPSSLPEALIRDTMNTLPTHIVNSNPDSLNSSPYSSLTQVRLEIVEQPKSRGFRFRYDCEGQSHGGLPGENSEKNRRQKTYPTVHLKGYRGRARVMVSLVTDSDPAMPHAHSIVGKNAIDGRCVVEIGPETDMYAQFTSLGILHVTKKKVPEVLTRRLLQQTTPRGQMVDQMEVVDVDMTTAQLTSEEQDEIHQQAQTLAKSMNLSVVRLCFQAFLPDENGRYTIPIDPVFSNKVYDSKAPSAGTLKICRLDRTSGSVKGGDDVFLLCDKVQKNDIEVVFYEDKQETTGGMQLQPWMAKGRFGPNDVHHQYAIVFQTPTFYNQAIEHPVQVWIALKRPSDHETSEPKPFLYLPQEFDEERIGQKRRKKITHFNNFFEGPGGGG

Sequence | binding signal [1] [z-score] | binding signal [2] [z-score] | binding signal [3] [z-score] | binding signal [4] [z-score] | binding signal [5] [z-score] | binding signal [6] [z-score]
CCGATTAACATCAAAATTCCCTCTGATGTTAATCGGGTCTTGATTCGCTTGACGCTGCTG | 5.17 | 7.29 | 7.2 | 3.2 | 5.36 | 6.5
CCGATTAACATCAAAGTTTTCCCTGATGTTAATCGGGTCTTGATTCGCTTGACGCTGCTG | 4.37 | 6.15 | 7.61 | 6.07 | 2.47 | 4.93
CCGATTAACATCAAAAATTCCCATGATGTTAATCGGGTCTTGATTCGCTTGACGCTGCTG | 5.04 | 7.75 | 6.99 | 5.2 | 7.58 | 6.55
CCGATTAACATCAGGGAGACCCCTGATGTTAATCGGGTCTTGATTCGCTTGACGCTGCTG | 6.28 | 3.82 | 1.04 | 2.28 | 6.09 | 6.87
CCGATTAACATCAGGGGAACATATGATGTTAATCGGGTCTTGATTCGCTTGACGCTGCTG | 5.1 | 5.89 | 6.74 | 7.58 | 4.08 | 5.59
CCGATTAACATCAGATTATCCCCTGATGTTAATCGGGTCTTGATTCGCTTGACGCTGCTG | 5.35 | 6.05 | 6.87 | 5.37 | 2.63 | 4.98
CCGATTAACATCAAATTTTTCCCTGATGTTAATCGGGTCTTGATTCGCTTGACGCTGCTG | 3.81 | 6.06 | 8.21 | 6.81 | 2.35 | 4.92
CCGATTAACATCAGACGTGGGAATGATGTTAATCGGGTCTTGATTCGCTTGACGCTGCTG | 1.19 | 1.45 | 1.48 | 2.5 |  | 2.21
CCGATTAACATCAGGGGGGGGACTGATGTTAATCGGGTCTTGATTCGCTTGACGCTGCTG | 7.06 | 5.11 | 4.69 | 4.78 |  | 5.29
CCGATTAACATCAAGGGAAAATATGATGTTAATCGGGTCTTGATTCGCTTGACGCTGCTG | 3.77 | 7.5 | 8.19 | 4.43 | 1.66 | 4.44
CCGATTAACATCAAATAATTCCCTGATGTTAATCGGGTCTTGATTCGCTTGACGCTGCTG | 4.23 | 7.21 | 7.13 | 5.48 | 4.85 | 6.69
CCGATTAACATCAAGGGGGGGCATGATGTTAATCGGGTCTTGATTCGCTTGACGCTGCTG | 4.34 | 4.38 | 2.83 | 4.6 | 3.45 | 4.09

From PMC5700166
